About 83,000 compounds went through this panel and 20% of them were active in at least one assay; those are over-represented in the sample as a whole.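 The endpoint reported here, percent growth, reads 100 for growth as untreated, 0 for no net growth and -100 for all cells dead.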 Calls of active or inactive are those of the source. The calls were made as follows: active = growth percent below 10; inactive = the rest.
Assays:
Assay in all cases: NCI-60 one-dose screen, 48 h (100 = growth as untreated, 0 = no growth, -100 = all killed)
Details in all cases: 10 µM unless noted
SK-MEL-2 melanoma = tested on: SK-MEL-2 melanoma
SN12C renal = tested on: SN12C renal
UO-31 renal = tested on: UO-31 renal
TK-10 renal = tested on: TK-10 renal
ACHN renal = tested on: ACHN renal
A498 renal = tested on: A498 renal
CCRF-CEM leukemia = tested on: CCRF-CEM leukemia
MOLT-4 leukemia = tested on: MOLT-4 leukemia
SR leukemia = tested on: SR leukemia
RPMI-8226 leukemia = tested on: RPMI-8226 leukemia
OVCAR-5 ovarian = tested on: OVCAR-5 ovarian
OVCAR-4 ovarian = tested on: OVCAR-4 ovarian
IGROV1 ovarian = tested on: IGROV1 ovarian
OVCAR-3 ovarian = tested on: OVCAR-3 ovarian
HS 578T breast = tested on: HS 578T breast
NCI/ADR-RES ovarian = tested on: NCI/ADR-RES ovarian
CAKI-1 renal = tested on: CAKI-1 renal
OVCAR-8 ovarian = tested on: OVCAR-8 ovarian
SK-OV-3 ovarian = tested on: SK-OV-3 ovarian

Measured: growth

CCOC(=O)c1ccc(NC(=O)N2CC(C)OC(C)C2)cc1 (centres undefined)
inactive: SK-MEL-2 melanoma 113% | SN12C renal 97.4% | TK-10 renal 125% | ACHN renal 96.7% | A498 renal 80.6% | CCRF-CEM leukemia 102% | MOLT-4 leukemia 99.9% | SR leukemia 98.7% | RPMI-8226 leukemia 63.1% | OVCAR-5 ovarian 94% | OVCAR-4 ovarian 96.8% | IGROV1 ovarian 73.6% | OVCAR-3 ovarian 109% | HS 578T breast 101% | NCI/ADR-RES ovarian 100%
active: UO-31 renal 4.84%

COc1cc(Nc2nc(N[C@H]3CCCC[C@@H]3N)nc3cc[nH]c(=O)c23)cc(OC)c1
active: CCRF-CEM leukemia -2.71% | MOLT-4 leukemia 3.76% | IGROV1 ovarian 8.81%
inactive: SK-MEL-2 melanoma 41.7% | SN12C renal 33.2% | UO-31 renal 47.7% | TK-10 renal 66.5% | ACHN renal 44.7% | CAKI-1 renal 51.4% | A498 renal 12.4% | RPMI-8226 leukemia 25% | OVCAR-8 ovarian 14.5% | OVCAR-5 ovarian 22.2% | SK-OV-3 ovarian 24.1% | OVCAR-3 ovarian 70.4% | HS 578T breast 53.6% | NCI/ADR-RES ovarian 100%

O=C(O)C1CCCCN1c1nc(Cl)nc(Cl)n1 (centres undefined)
inactive: SK-MEL-2 melanoma 104% | SN12C renal 103% | UO-31 renal 98.1% | TK-10 renal 103% | ACHN renal 113% | A498 renal 90% | CCRF-CEM leukemia 105% | MOLT-4 leukemia 104% | SR leukemia 118% | RPMI-8226 leukemia 109% | OVCAR-8 ovarian 99.3% | OVCAR-5 ovarian 105% | SK-OV-3 ovarian 99.9% | IGROV1 ovarian 106% | OVCAR-3 ovarian 108% | HS 578T breast 103% | NCI/ADR-RES ovarian 101%

CCOC(=O)c1ccc2c(c1)nc(-c1ccc(OCc3ccccc3)c(OC)c1)n2-c1cc(C(C)(C)C)[nH]n1
inactive: SK-MEL-2 melanoma 92.9% | SN12C renal 85.8% | UO-31 renal 67.5% | TK-10 renal 90.5% | ACHN renal 72.1% | CAKI-1 renal 76.5% | A498 renal 72.3% | MOLT-4 leukemia 43.4% | SR leukemia 68.9% | RPMI-8226 leukemia 68.8% | OVCAR-8 ovarian 99.7% | OVCAR-5 ovarian 88.9% | SK-OV-3 ovarian 91.2% | IGROV1 ovarian 83% | OVCAR-3 ovarian 81.8% | HS 578T breast 82.2% | NCI/ADR-RES ovarian 89.1%

COc1ccc(/C=C2\Oc3cc(OCCCN4CCCC4)ccc3C2=O)c(OC)c1
active: SR leukemia -26.5%
inactive: SK-MEL-2 melanoma 103% | SN12C renal 91.8% | UO-31 renal 74.9% | TK-10 renal 103% | ACHN renal 91.4% | CAKI-1 renal 91.9% | CCRF-CEM leukemia 11.9% | MOLT-4 leukemia 32.7% | RPMI-8226 leukemia 66.9% | OVCAR-8 ovarian 80% | OVCAR-5 ovarian 100% | SK-OV-3 ovarian 110% | IGROV1 ovarian 88.2% | OVCAR-3 ovarian 97.4% | HS 578T breast 94.5% | NCI/ADR-RES ovarian 91%

COc1cc(-c2nn(-c3cccc(NC(=O)Nc4ccc(Cl)c(Cl)c4)c3)cc2-c2ccncc2)ccc1Cl
inactive: SN12C renal 10.6% | UO-31 renal 15.9% | TK-10 renal 10.9% | ACHN renal 11.5% | CAKI-1 renal 16.8% | OVCAR-5 ovarian 38% | OVCAR-4 ovarian 19.8% | SK-OV-3 ovarian 11.8% | IGROV1 ovarian 23.9%
active: SK-MEL-2 melanoma -44.2% | A498 renal -6.82% | CCRF-CEM leukemia -7.9% | MOLT-4 leukemia -11.1% | RPMI-8226 leukemia -11.6% | OVCAR-3 ovarian -10% | HS 578T breast -6.95% | NCI/ADR-RES ovarian 0.321%

Nc1nnc(-c2ccc3ccccc3c2O)o1
inactive: SK-MEL-2 melanoma 97.9% | SN12C renal 95.9% | UO-31 renal 61.5% | TK-10 renal 128% | ACHN renal 91.7% | CAKI-1 renal 96.8% | A498 renal 103% | CCRF-CEM leukemia 88.7% | MOLT-4 leukemia 75.5% | RPMI-8226 leukemia 90.8% | OVCAR-8 ovarian 97.6% | OVCAR-5 ovarian 102% | SK-OV-3 ovarian 105% | IGROV1 ovarian 86% | OVCAR-3 ovarian 99.2% | NCI/ADR-RES ovarian 84.5%

COc1cc(/C=C/C(=O)N2CCN(C(=O)/C=C/c3cc(OC)c(OC)c(OC)c3)CC2)cc(OC)c1OC
inactive: SK-MEL-2 melanoma 110% | SN12C renal 102% | UO-31 renal 88.5% | TK-10 renal 121% | ACHN renal 106% | CAKI-1 renal 119% | CCRF-CEM leukemia 98.6% | MOLT-4 leukemia 95.9% | SR leukemia 75.2% | RPMI-8226 leukemia 98.6% | OVCAR-8 ovarian 96.4% | OVCAR-5 ovarian 111% | OVCAR-4 ovarian 103% | SK-OV-3 ovarian 116% | IGROV1 ovarian 111% | OVCAR-3 ovarian 117% | HS 578T breast 98.8% | NCI/ADR-RES ovarian 113%

C=C[C@@H]1C[C@@H]2Cc3cc(F)ccc3N1O2
active: CCRF-CEM leukemia -57.7%
inactive: SK-MEL-2 melanoma 117% | SN12C renal 102% | UO-31 renal 129% | TK-10 renal 107% | ACHN renal 106% | CAKI-1 renal 92.5% | A498 renal 97.8% | SR leukemia 32% | RPMI-8226 leukemia 94.1% | OVCAR-8 ovarian 114% | OVCAR-5 ovarian 97% | OVCAR-4 ovarian 104% | SK-OV-3 ovarian 113% | IGROV1 ovarian 122% | OVCAR-3 ovarian 113% | HS 578T breast 106% | NCI/ADR-RES ovarian 102%

N#Cc1ccc(N2Cc3ccccc3OC3=C2C(=O)c2c(O)ccc(O)c2C3=O)cc1
active: SK-MEL-2 melanoma -24% | SN12C renal -32.9% | UO-31 renal -80.5% | TK-10 renal -84.4% | ACHN renal -59.9% | CAKI-1 renal 2.96% | CCRF-CEM leukemia -8.98% | RPMI-8226 leukemia 5.99% | OVCAR-8 ovarian 3.86% | OVCAR-5 ovarian -1.88% | OVCAR-4 ovarian -43.4% | OVCAR-3 ovarian -93.2% | HS 578T breast -14.4%
inactive: A498 renal 93.4% | SK-OV-3 ovarian 63.8% | NCI/ADR-RES ovarian 19.7%

NC(N)=Nc1nc2ccccc2o1
inactive: SK-MEL-2 melanoma 133% | SN12C renal 110% | UO-31 renal 99.9% | TK-10 renal 129% | ACHN renal 96.6% | A498 renal 89.5% | CCRF-CEM leukemia 80.1% | MOLT-4 leukemia 95.4% | RPMI-8226 leukemia 58.2% | OVCAR-8 ovarian 110% | OVCAR-5 ovarian 110% | OVCAR-4 ovarian 110% | SK-OV-3 ovarian 107% | IGROV1 ovarian 102% | NCI/ADR-RES ovarian 95.1%

Cc1ccc(S(=O)(=O)Nc2c(Br)cc(Br)cc2C(N)=O)cc1
inactive: SK-MEL-2 melanoma 113% | SN12C renal 101% | UO-31 renal 91.9% | TK-10 renal 161% | ACHN renal 101% | CAKI-1 renal 103% | A498 renal 107% | CCRF-CEM leukemia 95.1% | SR leukemia 111% | RPMI-8226 leukemia 95.2% | OVCAR-8 ovarian 105% | OVCAR-5 ovarian 99.1% | OVCAR-4 ovarian 114% | SK-OV-3 ovarian 106% | IGROV1 ovarian 104% | OVCAR-3 ovarian 112% | HS 578T breast 106% | NCI/ADR-RES ovarian 99.4%

O=S(=O)(NCCNc1nccc(-c2c(-c3ccc(O)cc3)nc3sccn23)n1)c1cccc2ccccc12
inactive: SK-MEL-2 melanoma 124% | SN12C renal 97.7% | UO-31 renal 85.1% | TK-10 renal 98.2% | ACHN renal 107% | CAKI-1 renal 99.7% | A498 renal 104% | CCRF-CEM leukemia 97.8% | MOLT-4 leukemia 87.6% | RPMI-8226 leukemia 92.5% | OVCAR-5 ovarian 114% | OVCAR-4 ovarian 91.6% | SK-OV-3 ovarian 106% | IGROV1 ovarian 105% | OVCAR-3 ovarian 117% | NCI/ADR-RES ovarian 102%

CSc1nc2c(c(=O)[nH]1)C(c1ccc(C)cc1)C=C(C(=O)O)N2 (centres undefined)
inactive: SK-MEL-2 melanoma 120% | SN12C renal 120% | UO-31 renal 88.1% | TK-10 renal 118% | ACHN renal 106% | CAKI-1 renal 88.6% | A498 renal 93.1% | MOLT-4 leukemia 119% | SR leukemia 117% | RPMI-8226 leukemia 112% | OVCAR-8 ovarian 105% | OVCAR-5 ovarian 114% | OVCAR-4 ovarian 113% | IGROV1 ovarian 107% | OVCAR-3 ovarian 123% | NCI/ADR-RES ovarian 109%

N/C(=N\C(N)=N\c1nc2ccccc2s1)c1cccc(Br)c1
inactive: SK-MEL-2 melanoma 106% | SN12C renal 50.7% | UO-31 renal 24.7% | TK-10 renal 157% | ACHN renal 84.8% | CAKI-1 renal 68.8% | CCRF-CEM leukemia 55.8% | MOLT-4 leukemia 77.6% | SR leukemia 33.2% | RPMI-8226 leukemia 83.3% | OVCAR-8 ovarian 72.6% | OVCAR-5 ovarian 95.2% | OVCAR-4 ovarian 107% | SK-OV-3 ovarian 129% | IGROV1 ovarian 66.4% | OVCAR-3 ovarian 103% | HS 578T breast 103% | NCI/ADR-RES ovarian 73.6%

CCOc1cc2c(Cl)ncnc2c(OCC)c1OCC
inactive: SK-MEL-2 melanoma 52.2% | SN12C renal 94% | TK-10 renal 105% | ACHN renal 60.1% | A498 renal 91.1% | CCRF-CEM leukemia 11.2% | MOLT-4 leukemia 21.7% | RPMI-8226 leukemia 15.5% | OVCAR-8 ovarian 99.6% | OVCAR-5 ovarian 96.7% | OVCAR-4 ovarian 94.9% | SK-OV-3 ovarian 108% | HS 578T breast 94.7% | NCI/ADR-RES ovarian 92.5%
active: UO-31 renal -17.7% | SR leukemia 4.52% | IGROV1 ovarian -65.2% | OVCAR-3 ovarian 3.36%

O=C(Nc1cccc(-n2cc(-c3ccncc3)c(-c3ccc(Cl)c(O)c3)n2)c1)Nc1cccc(C(F)(F)F)c1
active: SK-MEL-2 melanoma -25.7% | RPMI-8226 leukemia 1.63% | OVCAR-3 ovarian 0.81%
inactive: SN12C renal 14.6% | UO-31 renal 24.8% | TK-10 renal 21.9% | ACHN renal 11.2% | CAKI-1 renal 30.1% | A498 renal 17.7% | CCRF-CEM leukemia 10.6% | MOLT-4 leukemia 12.5% | OVCAR-8 ovarian 10.6% | OVCAR-5 ovarian 62.4% | SK-OV-3 ovarian 21.2% | IGROV1 ovarian 28.6% | HS 578T breast 29.4% | NCI/ADR-RES ovarian 24.9%

Cc1cc(C)n(-c2nnc3n2N=C(c2ccc(-c4ccccc4)cc2)CS3)n1
inactive: SN12C renal 53.4% | UO-31 renal 46.6% | TK-10 renal 50.6% | ACHN renal 54.8% | CAKI-1 renal 52.8% | A498 renal 20.4% | CCRF-CEM leukemia 28.1% | MOLT-4 leukemia 28.5% | RPMI-8226 leukemia 37.2% | OVCAR-8 ovarian 52.5% | OVCAR-5 ovarian 83.8% | SK-OV-3 ovarian 56.8% | IGROV1 ovarian 69.6% | OVCAR-3 ovarian 15.6% | HS 578T breast 49.2% | NCI/ADR-RES ovarian 35%
active: SK-MEL-2 melanoma -12.1%

From PubChem BioAssay (NCI)
